# Source: PubChem (National Center for Advancing Translational Sciences (NCATS))
# D2 ag-1: agonists of human D2 dopamine receptor; HEK293 T-REx D2 cells, calcium flux agonist mode; activation, % at 2 µM; 340,000 compounds, 0.53% hits;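 active = activation over 3 SD above normal in the single-dose calcium agonist read, cut at about 30% in these data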; also: 0% is about no effect
# Target sequence (P14416 whole entry, looked up): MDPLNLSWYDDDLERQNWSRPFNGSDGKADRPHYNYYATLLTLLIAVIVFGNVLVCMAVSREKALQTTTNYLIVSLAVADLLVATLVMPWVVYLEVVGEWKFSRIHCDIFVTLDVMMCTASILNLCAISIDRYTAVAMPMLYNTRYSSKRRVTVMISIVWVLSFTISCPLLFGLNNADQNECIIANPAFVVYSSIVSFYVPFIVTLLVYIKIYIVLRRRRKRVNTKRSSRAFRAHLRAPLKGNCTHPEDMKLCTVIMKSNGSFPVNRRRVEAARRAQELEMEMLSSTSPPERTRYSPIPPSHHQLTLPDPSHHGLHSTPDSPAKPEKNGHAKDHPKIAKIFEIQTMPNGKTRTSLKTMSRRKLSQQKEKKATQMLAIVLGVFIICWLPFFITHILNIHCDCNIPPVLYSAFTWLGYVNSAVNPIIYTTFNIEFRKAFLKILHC
#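 Agonism is scored from calcium flux in a force-coupled, inducible HEK293 cell line expressing D2, read kinetically for 180 s after compound addition against dopamine controls.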
# D2 PAM-1: D2 dopamine receptor (human) potentiation; 340,000 compounds, 0.34% hits; HEK293 T-REx D2, calcium flux, EC20 dopamine potentiation; AID 485347; P14416; potentiation, % at 10 µM;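 active = potentiation over 3 SD above the plate norm, cut at about 30% in these data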; also: 0% is about no effect
#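 Calcium flux readout, no-wash dye, 1 read/s. Inducible HEK293 Trex D2 line, overnight 30 C. Compound alone 180 s (agonist flags), then EC20 dopamine, another 180 s to score potentiation.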
# D2 PAM-2: potentiates the human D2 dopamine receptor allosterically. P14416. DiscoveRx D2 beta-arrestin cells, luminescence, 90 min; 100% = 57 uM dopamine signal. potentiation, % (no concentration beside the values). 360,000 compounds, 0.23% hits; in the data active = potentiation above about 50%
#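 PathHunter D2 cells, attached overnight at 37 deg C, received compound in DMSO plus dopamine at EC20 (50 nM final) for 90 min at 37 deg C. Beta-arrestin recruitment was read as luminescence after 1 h with detection reagent at ambient temperature.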
# D2 ag-2: agonists of human D2 dopamine receptor (beta-arrestin); P14416; DiscoveRx PathHunter D2 beta-arrestin, luminescence, 90 min; 100% = 57 uM dopamine signal; activation, % (concentration not given with the values); 360,000 compounds, 0.084% hits; AID 624465; in the data active = activation above about 40%
#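 DiscoveRx PathHunter D2 beta-arrestin cells (2,100/well) attached overnight, then compound-stimulated 90 min at 37 C in HBSS/10 mM HEPES/0.1% Tween-20 buffer; beta-galactosidase complementation read by luminescence after 1 h at ambient temperature. Dopamine 57 uM final (EC100) as control.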
# D2 antag: antagonists of human D2 dopamine receptor; P14416; HEK293 TREx D2 cells, calcium flux, dopamine EC80; inhibition, % at 10 µM; 340,000 compounds, 2% hits; AID 485344; in the data active = inhibition above about 30%; inactive = below that, where a call was filed; also: 0% is about no effect
#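 Overnight-induced (tetracycline, 30 C) HEK293 T-REx cells carrying force-coupled D2 receive a no-wash calcium dye, then compound, then EC80 dopamine at 180 s; signals are read kinetically throughout.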
# * hit, by the source's call; ? = inconclusive; . = no result shown. A selection: hits, their analogues and other compounds. The true share with any hit is near 2.4%.
SMILES,D2 ag-1,D2 PAM-1,D2 PAM-2,D2 ag-2,D2 antag
Nc1nc(N2CCN(C(c3ccccc3)c3ccccc3)CC2)n[nH]1,0.1,-2.1,3.6,-0.8,-3.1
COCCNc1nc(N2CCCCC2)c2cnn(C)c2n1,-0.3,35.9*,-10.1,-3.6,-16.2
COc1ccc(-n2nc([N+](=O)[O-])c(=NC3CCN(Cc4ccccc4)CC3)n2O)cc1,0.3,-49.2,15.7,?,71.2*
Cc1cc2oc(=O)cc(CN3CCN(S(=O)(=O)/C=C/c4ccccc4)CC3)c2cc1C,35.7*,-17.0,-9.0,-0.1,-3.8
Cc1sc(NC(=S)NC(=O)c2ccco2)c(C(N)=O)c1C,-0.2,3.8,-3.5,-3.1,-6.3
O=C(Cc1ccc(Cl)cc1)NNC(=S)NC(=O)c1cccnc1,0.6,2.5,-6.7,3.0,39.7*
CC1CC(=O)C2=C(C1)Nc1ncnn1C2c1ccccc1 (stereo not given),0.7,34.2*,-4.4,-2.2,8.5
CCN(CC)CCNC(=O)c1cc(Cl)c(N)cc1OC,1.2,-28.0,-22.9,-6.8,81.8*
O=C(CCCN1CCC(C(O)c2ccc(F)cc2)CC1)c1ccc(F)cc1 (stereo not given),.,.,-15.8,-5.0,.
COc1ccc(CN2CCSCC2)c(OC)c1C,-0.5,-6.0,-10.8,-4.2,-17.1
c1ccc(CN2CCC(Nc3nc(-c4cccnc4)nc4ccccc34)CC2)cc1,0.5,-22.3,-47.4,-4.8,49.4*
CC(C)(C)C1CCc2c(sc(NC(=O)c3ccc(Cl)cc3)c2C(=O)NCc2ccco2)C1 (stereo not given),0.9,6.2,.,.,.
COc1ccc([N+](=O)[O-])cc1NC(=O)C(C)OC(=O)CSC(C)C(=O)Nc1cc(C)on1 (stereo not given),0.0,8.3,-23.7,-6.7,35.9*
CCC(C)Oc1cccc(C(=O)Nc2ccccc2N2CCOCC2)c1 (stereo not given),0.3,2.7,-0.9,0.5,-1.9
COc1cc(=O)[nH]c(SCc2c(F)c(F)c(F)c(F)c2F)n1,-0.6,95.2*,-4.6,2.5,-1.2
Cc1oc(-c2ccc(Cl)cc2)cc1C(=O)NC1CCN(Cc2ccccc2)CC1,0.8,-16.4,-18.2,-2.7,58.1*
COc1ccc(-c2nc(-c3ccncc3)no2)c(OC)c1,-0.2,14.0,-14.1,1.1,57.8*
O=C(NCCc1nc2ccccc2[nH]1)c1cc([N+](=O)[O-])cc([N+](=O)[O-])c1,-0.5,7.0,59.4*,13.9,-10.2
O=S(=O)(c1ccc(Cl)cc1)n1ccc2cccnc21,0.3,38.3*,-9.9,-0.9,19.0
Cc1cccc2c3c([nH]c12)CCN(C)C3,1.7,-28.1,-23.7,-4.0,66.1*
CCOC(=O)c1c(S(=O)(=O)N2CCC(C(=O)N3CCN(c4cc(C)ccc4C)CC3)CC2)c(C)n(C)c1C,-0.3,5.7,.,.,.
O=c1cc(CSc2ccc(S(=O)(=O)N3CCCCC3)cn2)nc2sccn12,-1.1,32.6*,-0.3,-1.9,2.9
Cc1cccc(C(=O)Nc2nnc(S(=O)(=O)N(C)Cc3ccc(Cl)cc3)s2)c1,0.2,-2.8,.,.,.
CN(C)S(=O)(=O)c1cccc(NC(=S)NCCc2ccccn2)c1,1.1,-8.8,-11.0,-3.2,24.5
CC1CCC(C(C)C)C(OC(=O)COC(=O)c2cc(O)ccc2N)C1 (stereo not given),-1.3,0.4,92.8*,?,4.9
SMILES,D2 ag-1,D2 PAM-1,D2 PAM-2,D2 ag-2,D2 antag
CCN(C1CCCCC1)S(=O)(=O)c1ccc(S(=O)(=O)NCCc2ccncc2)cc1,-1.8,0.5,-6.2,0.3,32.2*
C=CCN(CC=C)CC(O)CN(c1cc([N+](=O)[O-])ccc1OC)S(=O)(=O)c1ccccc1 (stereo not given),1.0,-25.2,-18.4,-0.4,66.1*
COc1ccc(S(=O)(=O)N2CCCCC2)cc1NC(=O)CCCNC(=O)c1ccc(Cl)cc1,-0.8,-10.4,-4.4,1.4,-14.8
CCC(=O)N1CCc2cc(S(=O)(=O)CCC(=O)NCCc3ccc(S(N)(=O)=O)cc3)ccc21,0.4,-6.0,-6.5,-1.5,32.4*
O=C1CCCc2c1cc(C(=O)O)c(=O)n2-c1ccccc1,-0.3,-3.7,3.3,-1.9,6.6
CCCS(=O)(=O)N1CCC(C(=O)NCCCN2CCC(Cc3ccccc3)CC2)CC1,0.8,-3.4,-21.9,-2.1,32.9*
OC(CNCC#Cc1ccccc1)c1ccccc1 (stereo not given),20.4,-4.6,-11.2,0.9,39.1*
O=C(/C=C/c1cccs1)NC1CCS(=O)(=O)C1 (stereo not given),31.8*,-8.1,-0.9,1.8,-9.2
CCOC(=O)c1[nH]c2ccccc2c1NC(=O)c1cc(OC)c(OC)c(OC)c1,.,.,-3.7,-1.0,.
Cn1c(=O)c2c(nc(NCc3ccccc3)n2Cc2ccccc2)n(C)c1=O,.,15.4,.,.,.
CCOC(=O)C(=O)Nc1ccc(S(=O)(=O)Nc2nccc(C)n2)cc1,.,.,-4.8,-3.5,.
Cn1c(CN2CCCC2)nc2cc(NS(=O)(=O)c3ccc(Cl)cc3)ccc21,2.9,-16.7,-47.4,-2.9,68.6*
COc1ccc(Cc2nc(-c3ccc(Br)cc3)no2)cc1,-0.3,-10.0,18.4,-1.2,31.2*
Cc1ccccc1N1CCN(CCCCN2C(=O)C3CCCN3C2=O)CC1 (stereo not given),7.6,-18.7,-31.5,-3.6,58.9*
CCOc1ccccc1NC(=O)Cn1c(=O)n(Cc2ccccc2)c(=O)c2c1c1cc(C)ccc1n2C,1.0,4.4,.,.,.
C=C(C)Cn1c2ccc(NC(=O)NCc3ccccc3)cc2c(=O)n1C,.,.,-2.2,4.1,.
CCOc1ccc(N(CC(=O)Nc2ccccc2CC)S(=O)(=O)c2c(C)[nH]c(=O)[nH]c2=O)cc1,-1.2,9.4,.,.,.
O=C(Nc1cccc(Cl)c1)NC1CC2CCC(C1)N2Cc1cccs1 (stereo not given),0.3,-17.3,-3.7,1.0,73.4*
O=C(CCNS(=O)(=O)c1ccc2c(c1)CCN2C(=O)C1CC1)N1CCN(c2ccccc2F)CC1,.,11.0,.,.,.
Cc1ccc(NC(=O)Cn2c(=O)n(CCc3ccccc3)c(=O)c3sc4ccccc4c32)cc1C,.,6.4,.,.,.
O=C(c1cccs1)N1CCN(c2ncccn2)CC1,0.2,-10.1,2.2,-1.6,15.4
O=C(NCc1ccccc1)Nc1cccn(Cc2ccc(Cl)cc2)c1=O,0.4,1.6,-8.7,-6.8,-24.9
COc1ccc(-c2nnc(SCC(=O)Oc3cccc(C)c3C)o2)cc1,0.4,-1.0,.,.,.
COc1ccc(-c2cc3nc(NCc4ccc(C)cc4C)n(C)c(=O)c3s2)cc1OC,.,.,2.4,-1.5,.
